Data taken from PubChem BioAssay (EPA / NIEHS).
Calls of active or inactive are those of the source. The calls were made as follows: active = hit-call score of the fitted dose curve at least 0.9, where 1 is the maximum; inactive = score below 0.9.

Legend:
Conditions in all cases: mRNA level, 48 h; actives raise or lower the signal
[1] = read-out: ABC Transporter (ABCC2), ABCC2 (gene 1244); assay: LTEA_HepaRG_ABCC2: Life Technologies and Expression Analysis (LTEA) Assay for ABC Transporter (ABCC2) using HepaRG (AID 2283464)
In short: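 HepaRG, 48 h post-plating; serum-free induction medium; cpd 8-pt, 100 uM top, half-log, 0.5% DMSO, duplicate, 48 h. Readout: ABCC2 mRNA by qRT-PCR, norm. ACTB/GAPDH/POLR2A. Bidirectional fit vs DMSO baseline.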

[2] = read-out: Broad substrate specificity ATP-binding cassette transporter ABCG2 (Homo sapiens) (UniProt Q9UNQ0); assay: LTEA_HepaRG_ABCG2: Life Technologies and Expression Analysis (LTEA) Assay for ABC Transporter (ABCG2) using HepaRG (AID 2283465)
In short: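 Differentiated HepaRG cells were exposed for 48 h in serum-free induction medium to 8 half-log concentrations, top 100 uM, in 0.5% DMSO. ABCG2 mRNA was measured by qRT-PCR, normalized to ACTB, GAPDH and POLR2A, with bidirectional fitting versus DMSO.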

[3] = read-out: ATP-citrate lyase (ACLY), ACLY (gene 47); assay: LTEA_HepaRG_ACLY: Life Technologies and Expression Analysis (LTEA) Assay for ATP-citrate lyase (ACLY) using HepaRG (AID 2283466)
In short: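 Differentiated HepaRG cells exposed 48 h in serum-free induction medium to eight half-log concentrations up to 100 uM in 0.5% DMSO, duplicates. Transcript measured by Fluidigm TaqMan qRT-PCR, normalized to ACTB, GAPDH, POLR2A; bidirectional fit versus DMSO.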

[4] = read-out: Peroxisomal acyl-coenzyme A oxidase 1 (ACOX1) gene, ACOX1 (gene 51); assay: LTEA_HepaRG_ACOX1: Life Technologies and Expression Analysis (LTEA) Assay for Peroxisomal acyl-coenzyme A oxidase 1 (ACOX1) gene using HepaRG (AID 2283467)
In short: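 HepaRG cells, plated 48 h then switched to serum-free induction medium, were exposed in duplicate for 48 h to 8-point half-log concentrations up to 100 uM in 0.5% DMSO. ACOX1 mRNA was measured by qRT-PCR, normalized to ACTB/GAPDH/POLR2A, and fitted bidirectionally versus DMSO.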

[5] = read-out: Alkaline Phosphatase, Placental (ALPP) gene, ALPP (gene 250); assay: LTEA_HepaRG_ALPP: Life Technologies and Expression Analysis (LTEA) Assay for Alkaline Phosphatase, Placental (ALPP) gene using HepaRG (AID 2283468)
In short: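 HepaRG, 48 h plating then 48 h dosing, serum-free induction medium, 0.5% DMSO. 8 conc, half-log, max 100 uM, duplicates. Endpoint: ALPP transcript by qRT-PCR, housekeeping-normalized; gain or loss fitted vs DMSO.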

[6] = read-out: Bcl-2 (BAD) gene, BAD (gene 572); assay: LTEA_HepaRG_BAD: Life Technologies and Expression Analysis (LTEA) Assay for Bcl-2 (BAD) gene using HepaRG (AID 2283469)
In short: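 Differentiated HepaRG cells were exposed in duplicate in 0.5% DMSO for 48 h to eight-point half-log concentrations up to 100 uM. BAD mRNA was measured by Fluidigm TaqMan qRT-PCR, normalized to ACTB, GAPDH and POLR2A, and fitted bidirectionally against DMSO.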

[7] = read-out: Bcl-2 (BAX) gene, BAX (gene 581); assay: LTEA_HepaRG_BAX: Life Technologies and Expression Analysis (LTEA) Assay for Bcl-2 (BAX) gene using HepaRG (AID 2283470)
In short: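 Differentiated HepaRG cells exposed 48 h in serum-free induction medium, eight half-log concentrations from 100 uM, in duplicate, 0.5% DMSO vehicle. BAX mRNA by TaqMan qRT-PCR, normalised to ACTB, GAPDH and POLR2A.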

[8] = read-out: adenosine kinase (ADK) gene, ADK (gene 132); assay: LTEA_HepaRG_ADK: Life Technologies and Expression Analysis (LTEA) Assay for adenosine kinase (ADK) gene using HepaRG (AID 2283471)
In short: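 HepaRG (human liver), 48 h chemical exposure, 8-pt half-log series, top 100 uM, 0.5% DMSO vehicle. Readout: ADK mRNA by qRT-PCR vs housekeeping genes; bidirectional curve fit relative to DMSO baseline.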

[9] = read-out: Alpha-fetoprotein (AFP) gene, AFP (gene 174); assay: LTEA_HepaRG_AFP: Life Technologies and Expression Analysis (LTEA) Assay for Alpha-fetoprotein (AFP) gene using HepaRG (AID 2283472)
In short: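 Differentiated human HepaRG cells exposed 48 h in serum-free induction medium, 8-point half-log series from 100 uM in 0.5% DMSO, duplicate. AFP mRNA by qRT-PCR, normalized to ACTB, GAPDH, POLR2A; bidirectional fit vs DMSO.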

BCL2L11 (gene 10018) = assay: LTEA_HepaRG_BCL2L11: Life Technologies and Expression Analysis (LTEA) Assay for Bcl-2 (BCL2L11) gene using HepaRG (AID 2283473)
In short: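 Read-out is BCL2L11 transcript level by qRT-PCR, normalized to three housekeeping genes and fitted bidirectionally against 0.5% DMSO vehicle. HepaRG cells received chemicals for 48 h in serum-free induction medium, 100 uM down in half-log dilutions.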

Measured: AC50

Sequence of Broad substrate specificity ATP-binding cassette transporter ABCG2 (Homo sapiens) (Q9UNQ0 whole entry, looked up): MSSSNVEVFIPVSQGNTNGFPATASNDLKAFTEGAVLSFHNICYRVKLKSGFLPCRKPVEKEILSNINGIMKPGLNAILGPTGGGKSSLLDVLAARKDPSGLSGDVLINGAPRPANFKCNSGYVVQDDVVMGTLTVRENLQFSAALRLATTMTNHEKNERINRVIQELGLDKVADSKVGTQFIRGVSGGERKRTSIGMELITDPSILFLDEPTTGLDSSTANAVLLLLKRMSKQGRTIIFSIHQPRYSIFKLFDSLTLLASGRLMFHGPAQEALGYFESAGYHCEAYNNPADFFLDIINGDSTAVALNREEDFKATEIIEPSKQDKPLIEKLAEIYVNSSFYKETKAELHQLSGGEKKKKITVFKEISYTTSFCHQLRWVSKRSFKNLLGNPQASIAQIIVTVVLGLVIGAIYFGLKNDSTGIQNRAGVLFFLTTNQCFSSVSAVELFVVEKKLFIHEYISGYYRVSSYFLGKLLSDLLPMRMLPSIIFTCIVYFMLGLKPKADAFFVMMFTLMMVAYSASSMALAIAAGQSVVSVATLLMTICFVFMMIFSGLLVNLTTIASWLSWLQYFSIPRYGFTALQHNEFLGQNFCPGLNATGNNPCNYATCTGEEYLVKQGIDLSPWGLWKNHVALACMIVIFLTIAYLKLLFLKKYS

CC1(C(=O)Nc2ccc(O)c(Cl)c2Cl)CCCCC1
inactive: all assays above

Nc1nc(N)nc(NC2CC2)n1
not listed: [3]
inactive: all other assays above

CSc1nnc(C(C)(C)C)c(=O)n1N
not listed: [3]
inactive: all other assays above

CC(C)[C@H](C(=O)O[C@H](C#N)c1cccc(Oc2ccccc2)c1)c1ccc(Cl)cc1
active: [1] 50 µM | [2] 37 µM | [9] 24.7 µM
not listed: [3]
inactive: all other assays above

C[Si](Cn1cncn1)(c1ccc(F)cc1)c1ccc(F)cc1
active: [1] 50 µM | [2] 16.3 µM | [4] 40.9 µM | [5] 50 µM | [7] 78.9 µM | [9] 25.4 µM
inactive: [8] | BCL2L11 (gene 10018)

CCC(=NOC/C=C/Cl)C1=C(O)CC(C2CCOCC2)CC1=O (stereo unspecified)
not listed: [3]
inactive: all other assays above

O=[N+]([O-])c1cc(C(F)(F)F)c(Cl)c([N+](=O)[O-])c1Nc1ncc(C(F)(F)F)cc1Cl
inactive: [6] | [7]
active: [1] 67.9 µM | [2] 50 µM | [4] 60.2 µM | [5] 9.95 µM | [8] 50 µM | [9] 23 µM | BCL2L11 (gene 10018) 66.3 µM

O=C(O)c1cc(Oc2ccc(C(F)(F)F)cc2Cl)ccc1[N+](=O)[O-]
active: [1] 50 µM | [2] 2.98 µM | [4] 28.4 µM
not listed: [3]
inactive: all other assays above

CNC(=O)ON=C(C)SC
not listed: [3]
inactive: all other assays above

C[N+]1(C)CCCCC1
not listed: [3]
inactive: all other assays above

CCC(CC)Nc1c([N+](=O)[O-])cc(C)c(C)c1[N+](=O)[O-]
active: [2] 60.6 µM | [9] 50 µM
not listed: [3]
inactive: all other assays above

CCc1cccc(C)c1N(C(=O)CCl)C(C)COC (stereo unspecified)
active: [9] 77.1 µM
not listed: [3]
inactive: all other assays above

N#CSCSC#N
active: [5] 12.5 µM | [7] 50 µM | [9] 80.2 µM | BCL2L11 (gene 10018) 78.8 µM
not listed: [3]
inactive: all other assays above

CCOP(=S)(Oc1cnc(C(C)(C)C)nc1)OC(C)C (stereo unspecified)
active: [4] 2.27 µM | [9] 19.4 µM
not listed: [3]
inactive: all other assays above

COP(=O)(OC)SCn1c(=O)oc2cc(Cl)cnc21
active: BCL2L11 (gene 10018) 50 µM
not listed: [3]
inactive: all other assays above

CCOP(=S)(OCC)Oc1cc(C)nc(C(C)C)n1
not listed: [3]
inactive: all other assays above

CSc1nc(NC(C)C)nc(NC(C)C)n1
active: [9] 50 µM
not listed: [3] | [5]
inactive: all other assays above

CCCSP(=O)(OCC)Oc1ccc(Br)cc1Cl (stereo unspecified)
not listed: [3]
inactive: all other assays above
